# According to PMC4336329 (PLoS ONE, 2015):
# The whole screen tested about 310,000 compounds, of which about 14,000 (4.5%) showed an effect of 50% or more. The effect is printed as a negative number. Only a selection was taken, and strong results are over-represented in it overall.
# Biological target: human ether-à-go-go-related gene (hERG) potassium channel (human, UniProt Q12809)
# Assay: primary screen, population patch clamp on CHO cells stably expressing hERG; higher = less effect of the substance
# 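Note: peak tail current of the secondary pulse compared with the same well before compound.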
# Sequence of human ether-à-go-go-related gene (hERG) potassium channel (Q12809 whole entry, looked up): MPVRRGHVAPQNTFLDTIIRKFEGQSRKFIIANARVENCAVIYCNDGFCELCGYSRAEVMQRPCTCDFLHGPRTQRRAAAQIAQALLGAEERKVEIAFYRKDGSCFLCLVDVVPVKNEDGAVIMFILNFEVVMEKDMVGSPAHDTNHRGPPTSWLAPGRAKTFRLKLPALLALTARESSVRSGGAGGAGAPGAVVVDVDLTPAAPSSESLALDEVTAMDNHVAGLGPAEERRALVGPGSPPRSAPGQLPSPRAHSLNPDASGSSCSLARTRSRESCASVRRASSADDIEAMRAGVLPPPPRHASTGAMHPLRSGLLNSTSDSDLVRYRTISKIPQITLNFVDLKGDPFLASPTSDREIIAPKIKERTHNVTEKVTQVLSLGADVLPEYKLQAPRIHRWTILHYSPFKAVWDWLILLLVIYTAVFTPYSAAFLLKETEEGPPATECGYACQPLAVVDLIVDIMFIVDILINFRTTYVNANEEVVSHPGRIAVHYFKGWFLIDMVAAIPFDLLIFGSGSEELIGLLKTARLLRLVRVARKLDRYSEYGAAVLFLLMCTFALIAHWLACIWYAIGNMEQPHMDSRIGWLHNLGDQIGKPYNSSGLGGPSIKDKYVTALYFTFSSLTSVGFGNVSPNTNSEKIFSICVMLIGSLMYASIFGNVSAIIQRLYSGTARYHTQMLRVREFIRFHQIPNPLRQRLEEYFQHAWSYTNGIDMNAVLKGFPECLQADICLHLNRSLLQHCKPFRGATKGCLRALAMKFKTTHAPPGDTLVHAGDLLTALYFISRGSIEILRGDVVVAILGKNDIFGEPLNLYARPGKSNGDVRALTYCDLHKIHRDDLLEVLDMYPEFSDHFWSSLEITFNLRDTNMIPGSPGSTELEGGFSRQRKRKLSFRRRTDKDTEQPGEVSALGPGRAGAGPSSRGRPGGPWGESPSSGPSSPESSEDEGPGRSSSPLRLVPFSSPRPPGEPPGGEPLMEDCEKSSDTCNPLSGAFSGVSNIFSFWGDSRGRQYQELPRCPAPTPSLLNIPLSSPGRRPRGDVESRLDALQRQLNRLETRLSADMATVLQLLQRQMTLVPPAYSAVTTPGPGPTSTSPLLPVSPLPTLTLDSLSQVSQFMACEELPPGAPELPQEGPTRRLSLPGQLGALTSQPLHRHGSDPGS
row,SMILES,"hERG current change (%, negative = inhibition) at 10uM"
1,CN(C)c1ccc(CN(C(=O)c2cc3ccccc3oc2=O)C2CCS(=O)(=O)C2)cc1 (stereo not drawn),-11.8%
2,C=CCn1cc(/C=N\NC(=O)c2cc3c(ccc4ccccc43)o2)c2ccccc21,-4.85%
3,Cc1ccc(NC(=O)[C@H](NC(=O)[C@@H]2Cc3ccccc3CN2)c2ccccc2)cc1C,-37.9%
4,Cc1cc(C)nc(Sc2nc(C)nc3c2oc2ccccc23)n1,-1.57%
5,CCCCCc1cc(=O)oc2c(C(CCN3CCN(c4ccccc4)CC3)c3ccc(N(C)C)cc3)c(OC)cc(OC)c12 (stereo not drawn),5.51%
6,O=C(NCCc1ccccc1)c1ccc2nc(N3CCOCC3)sc2c1,3.75%
7,COc1cc(C)c(CNCCc2c[nH]c3ccccc23)cc1C.O=C(O)C(=O)O,-36.9%
8,Cn1c(NC(=O)c2cc(Br)ccc2Cl)cc(=O)n(C)c1=O,1.62%
9,CN(C)C1(CNC(=O)c2cccc(S(=O)(=O)NCc3ccccc3)c2)CCCCC1,-49.5%
10,CCN(CC(=O)NCc1ccc(Cl)cc1)C(=O)CSc1ccccc1,-65.6%
11,COc1ccc(NC(=O)CN(C)C(=O)CSCC(=O)Nc2ccc(C)cc2)cc1,-0.753%
12,CSc1ccc(COC(=O)CCS(=O)(=O)c2ccc(C)cc2)cc1,-9.83%
13,CCCNC(=O)c1oc2ccc3c(c2c1C)C=CC(C)(C)O3,0.704%
14,O=C1COc2ccc(S(=O)(=O)CCC(=O)N3CCN(c4ccccc4)CC3)cc2N1,-13.1%
15,Cc1ccc(CCC(=O)Nc2ccc([N+](=O)[O-])cc2)o1,0.967%
16,COc1ccc(NC(=O)COC(=O)c2cc([N+](=O)[O-])ccc2N2CCOCC2)cc1,-29.3%
17,CC(C)=C1C2CCC1C1C(=O)N(c3nc(-c4ccccc4)c(C)s3)C(=O)C21 (stereo not drawn),-2.93%
18,COc1cc(S(=O)(=O)NCCCn2ccnc2)ccc1Cl,7.94%
19,O=C1CC2(CCN(C(=O)c3cccc(Br)c3)CC2)Oc2ccccc21,-85.5%
20,Cc1cccc(N2CCN(C(=O)CC(NC(=O)c3ccccc3Cl)c3ccccc3)CC2)c1C (stereo not drawn),-59.9%
21,S=C(NCc1ccco1)Nc1cccc(Cl)c1,-6.16%
22,COc1ccccc1N1CCN(C(=O)c2cn(Cc3ccccc3)nc2-c2cccnc2)CC1,-8.12%
23,COc1ccc(C/C(N)=N/OC(=O)C(c2ccccc2)c2ccccc2)cc1OC,-14.5%
24,COCCn1nnnc1C(c1ccc2ncccc2c1)N1CCN(c2ccccc2F)CC1 (stereo not drawn),-19.4%
